Results filed as inconclusive are left out. Where a call stands in place of a potency, no number is given. Calls of active or inactive are those of the source. Unless noted, calls come from the whole dose curve; as a rule, active = well fitted curve in the direction sought with a large enough effect; inconclusive = small, poorly fitted or top-dose-only effect, or another doubt; inactive = no such curve, though single readings can be large; an effect the other way counts as inactive or inconclusive.
Columns and labels:
[1] = qHTS for Inhibitors of Ubiquitin-specific Protease USP2a Using CHOP2 as the Reporter: K633 Counterscreen (AID 652168); note: series mostly up to about 57 µM
In short: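 Cell-free interference counterscreen without USP2a: compounds pinned into enzyme-free buffer (20 mM Tris pH 8, 2 mM beta-mercaptoethanol, 0.05% Chaps), then DiUb K48-4IQF substrate added (100 nM stock); fluorescence read kinetically, Ex 525/Em 598.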

[2] = qHTS for Inhibitors of Ubiquitin-specific Protease USP2a Using CHOP2 as the Reporter: Cytotox Assay (AID 652170); note: nearly all actives have a fitted effect of over 70% in size; note: potency is the fitted concentration of half-maximal effect
In short: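 HCT116 human colon cancer cells, 600 per well in DMEM with 10% FBS, exposed to compounds for 72 hr at 37 deg C. ATP measured by CellTiter-Glo luminescence, normalized to DMSO cells and no-cell background.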

[3] = target: Ubiquitin carboxyl-terminal hydrolase 2 (Homo sapiens) (UniProt O75604); experiment: qHTS for Inhibitors of Ubiquitin-specific Protease USP2a Using CHOP2 as the Reporter: K484 Substrate (AID 652173);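 note: cleavage of internally quenched K48 di-ubiquitin substrate measured as rising fluorescence over time; nearly all actives have a fitted effect of over 70% in size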; note: potency is the fitted concentration of half-maximal effect
In short: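 USP2 (dispensed at 5 nM) was pinned with compounds, then DiUb K48 internally quenched fluorescent substrate (dispensed at 100 nM) was added. The buffer was 20 mM Tris pH 8, 2 mM beta-mercaptoethanol and 0.05% CHAPS. Cleavage was read kinetically as rising fluorescence, Ex 525/Em 598.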

[4] = target: Calcium and integrin-binding protein 1 (Homo sapiens) (UniProt Q99828); experiment: Primary qHTS for Identification of Calcium Integrin Binding Protein 1 (CIB1) Competitor (AID 1508620);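 note: GST tagged CIB1 binding a fluorescein labelled alphaIIb integrin peptide tracer; top concentration of the series differs between compounds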
In short: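 Fluorescence polarization competition: CIB1-GST (1 uM final) preincubated with compound 15 min at room temperature, then FITC-labeled alphaIIb peptide (100 nM final) added for another 15 min. Polarization read at Ex 480/Em 540.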

[5] = target: Mitogen-activated protein kinase 10 (Mus musculus) (UniProt Q61831); experiment: JNK3 AlphaScreen Assay (AID 530; active = well fitted curve in either direction with a large enough effect, not every such curve was filed as active;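 note: kinase came from lysate of stimulated human HepG2 cells; signal reports phosphorylation of biotinylated GST-cJun 1-79 at Ser73 with 10 µM ATP; series mostly up to about 57 µM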)
In short: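 JNK3 came from HepG2 lysates pre-activated with IL-1beta and TNF-alpha and phosphorylated biotinylated GST-cJun (1-79) at 10 uM ATP, pH 7.6, room temperature. Compounds were titrated. AlphaScreen signal used anti-phospho-cJun (Ser73) antibody.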

[6] = target: Cytochrome P450 3A4 (Homo sapiens) (UniProt P08684); experiment: qHTS Assay for Activators of Cytochrome P450 3A4 (AID 885); note: nearly all actives have a fitted effect of over 65% in size
In short: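 Human CYP3A4 (20 nM) with Luciferin-PPXE at 25 uM (its KM) in 200 mM KPO4; 10 min compound preincubation, then NADPH regeneration and 60 min reaction at RT. Luciferin read by luminescence; normalized to 57 uM ketoconazole full inhibition.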

Sequence of Cytochrome P450 3A4 (Homo sapiens) (P08684 whole entry, looked up): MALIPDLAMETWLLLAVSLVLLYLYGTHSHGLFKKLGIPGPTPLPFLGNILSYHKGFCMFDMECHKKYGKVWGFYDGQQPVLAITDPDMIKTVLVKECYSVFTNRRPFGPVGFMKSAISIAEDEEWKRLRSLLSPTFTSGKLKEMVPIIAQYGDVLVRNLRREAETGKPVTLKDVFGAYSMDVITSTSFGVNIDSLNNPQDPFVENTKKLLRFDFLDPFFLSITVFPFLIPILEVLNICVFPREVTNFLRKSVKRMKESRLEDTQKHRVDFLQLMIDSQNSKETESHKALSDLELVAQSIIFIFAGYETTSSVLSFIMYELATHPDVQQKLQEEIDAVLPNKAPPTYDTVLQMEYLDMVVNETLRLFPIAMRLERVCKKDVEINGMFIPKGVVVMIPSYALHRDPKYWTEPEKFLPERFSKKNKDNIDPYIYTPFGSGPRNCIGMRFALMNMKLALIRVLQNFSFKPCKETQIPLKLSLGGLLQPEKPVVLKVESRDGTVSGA
Sequence of Ubiquitin carboxyl-terminal hydrolase 2 (Homo sapiens) (O75604 whole entry, looked up): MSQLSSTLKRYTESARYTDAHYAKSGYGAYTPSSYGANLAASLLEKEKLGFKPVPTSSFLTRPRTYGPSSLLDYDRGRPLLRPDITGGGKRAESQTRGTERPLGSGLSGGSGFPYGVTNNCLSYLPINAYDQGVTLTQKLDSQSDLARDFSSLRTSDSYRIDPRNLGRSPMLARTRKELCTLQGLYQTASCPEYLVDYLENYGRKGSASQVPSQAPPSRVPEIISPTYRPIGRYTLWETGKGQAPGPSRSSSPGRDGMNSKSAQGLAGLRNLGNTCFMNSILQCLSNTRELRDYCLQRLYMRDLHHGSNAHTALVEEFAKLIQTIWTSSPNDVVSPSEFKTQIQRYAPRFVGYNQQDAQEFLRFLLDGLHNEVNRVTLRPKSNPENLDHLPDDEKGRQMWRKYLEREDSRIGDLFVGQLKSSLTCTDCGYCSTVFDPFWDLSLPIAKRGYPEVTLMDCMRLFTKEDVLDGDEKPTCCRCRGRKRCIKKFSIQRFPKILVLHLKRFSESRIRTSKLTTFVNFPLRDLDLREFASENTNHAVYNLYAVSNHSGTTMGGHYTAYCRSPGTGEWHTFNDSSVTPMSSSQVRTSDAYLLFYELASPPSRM
Sequence of Calcium and integrin-binding protein 1 (Homo sapiens) (Q99828 whole entry, looked up): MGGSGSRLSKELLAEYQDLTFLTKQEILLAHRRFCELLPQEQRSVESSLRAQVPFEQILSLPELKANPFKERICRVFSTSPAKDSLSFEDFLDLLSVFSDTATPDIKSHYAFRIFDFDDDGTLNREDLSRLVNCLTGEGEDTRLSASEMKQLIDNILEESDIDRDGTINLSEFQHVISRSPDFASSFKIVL

COc1ccc(-c2csc(NC(=O)c3ccccc3NS(=O)(=O)c3ccc(C)cc3)n2)cc1
outcome [1]: inactive
Potency [2]: 18.7 µM (active)
Potency [3]: 2.73 µM (active)
Potency [4]: inactive

Cc1nc(N2CCOCC2)c2nc(-c3ccccc3)n(CCN3CCOCC3)c2n1
outcome [5]: inactive
Potency [6]: inactive
Potency [4]: inactive

CC1CC1C(=O)Nc1ccc([S+](=O)([O-])Nc2nccs2)cc1 (stereo not given)
outcome [1]: inactive
Potency [2]: inactive
Potency [3]: inactive
Potency [4]: inactive

Cc1ccc(-c2cc(C(=O)Nc3cccc(Cl)c3)c3ccccc3n2)cc1C
outcome [1]: inactive
Potency [2]: inactive
Potency [4]: inactive

O=C(Nc1ccc([S+](=O)([O-])Nc2nccs2)cc1)c1ncn[nH]1
outcome [1]: inactive
Potency [2]: inactive
Potency [3]: inactive
Potency [4]: inactive

Cc1nc(N2CCOCC2)c2nc(-c3ccccc3)n(CCCN3CCCCC3C)c2n1 (stereo not given)
outcome [5]: inactive
Potency [6]: inactive
Potency [4]: inactive

O=C(Cc1ccccc1)Nc1ccc(S(=O)(=O)Nc2nccs2)cc1
outcome [1]: inactive
Potency [2]: inactive
Potency [3]: inactive
Potency [4]: inactive

Cc1ccc([S+](=O)([O-])n2cc(Cc3ccc(-c4ccccc4)cc3)c3ccccc32)cc1
outcome [1]: inactive
Potency [2]: inactive
Potency [3]: inactive
Potency [4]: inactive

CCCn1c(C)nc2c(N(CCOC)CCOC)nc(C)nc21
outcome [5]: inactive
Potency [6]: inactive
Potency [4]: inactive

Cc1nc(N2CCOCC2)c2nc(-c3ccccc3)n(C(C)CN(C)C)c2n1 (stereo not given)
outcome [5]: inactive
Potency [6]: inactive
Potency [4]: inactive

Cc1nc(NC2CCCCC2)c2nc(-c3ccccc3)n(CCCN(C)C)c2n1
outcome [5]: inactive
Potency [6]: inactive
Potency [4]: inactive

COCCN(CCOC)c1nc(C)nc2c1nc(-c1ccccc1)n2CCN(C)C
outcome [5]: inactive
Potency [6]: inactive
Potency [4]: inactive

CCCn1c(-c2ccc(F)cc2)nc2c(NC(C)CN(C)C)nc(C)nc21 (stereo not given)
outcome [5]: inactive
Potency [6]: inactive
Potency [4]: inactive

Cc1nc(NCc2ccccc2)c2nc(-c3ccccc3)n(CCN(C)C)c2n1
outcome [5]: inactive
Potency [6]: inactive
Potency [4]: inactive

Cc1ccc(S(=O)(=O)Nc2cnccc2C(=O)Nc2nc(-c3ccncc3)cs2)cc1
outcome [1]: inactive
Potency [2]: inactive
Potency [3]: 15.3 µM (active)
Potency [4]: inactive

CCN(CC)CCCCn1c(-c2ccccc2)nc2c(NC3CCCCC3)nc(C)nc21
outcome [5]: inactive
Potency [6]: inactive
Potency [4]: inactive

CCN(CC)CCCCn1c(-c2ccccc2)nc2c(N3CCOCC3)nc(C)nc21
outcome [5]: inactive
Potency [6]: inactive
Potency [4]: inactive

CCCC1CCC(C(=O)Nc2ccc(S(=O)(=O)Nc3nccs3)cc2)CC1 (stereo not given)
outcome [1]: inactive
Potency [2]: inactive
Potency [3]: 10.9 µM (active)
Potency [4]: inactive

CCCn1c(-c2ccc(F)cc2)nc2c(NCCCCN(C)C)nc(C)nc21
outcome [5]: inactive
Potency [6]: inactive
Potency [4]: inactive

CCCCC(=O)N1CCC(C(=O)Nc2ccc([S+](=O)([O-])Nc3nccs3)cc2)CC1
outcome [1]: inactive
Potency [2]: inactive
Potency [3]: inactive
Potency [4]: inactive

Cc1ccc(S(=O)(=O)Nc2cnccc2C(=O)Nc2nc(-c3ccc(-c4ccccc4)cc3)cs2)cc1
outcome [1]: inactive
Potency [2]: 20.9 µM (active)
Potency [3]: 2.17 µM (active)
Potency [4]: inactive

COc1ccc(C(=O)Nc2nc(-c3ccccc3)cs2)c(OC)c1
outcome [1]: inactive
Potency [2]: inactive
Potency [4]: inactive

COCCN(CCOC)c1nc(C)nc2c1nc(-c1ccccc1)n2CCCN(C)C
outcome [5]: inactive
Potency [6]: inactive
Potency [4]: inactive

CCCn1c(C)nc2c(NC3CCN(Cc4ccccc4)C3)nc(C)nc21 (stereo not given)
outcome [5]: inactive
Potency [6]: inactive
Potency [4]: inactive

COc1cccc(NC(=O)c2cc(-c3ccc(C)c(C)c3)nc3ccccc23)c1
outcome [1]: inactive
Potency [2]: inactive
Potency [3]: 9.68 µM (active)
Potency [4]: inactive

CCCCNc1nc(C)nc2c1nc(-c1ccccc1)n2CCCCN(CC)CC
outcome [5]: inactive
Potency [6]: inactive
Potency [4]: inactive

CCCCNc1nc(C)nc2c1nc(C)n2CCC
outcome [5]: inactive
Potency [6]: inactive
Potency [4]: inactive

CC(C)(C)OC(=O)N1CCC(C(=O)Nc2ccc([S+](=O)([O-])Nc3nccs3)cc2)CC1
outcome [1]: inactive
Potency [2]: inactive
Potency [3]: inactive
Potency [4]: inactive

Reference: PubChem BioAssay (NCATS)
